Compound activity deposited in PubChem by several laboratories.
S1P4 ag = activates the human S1P4 receptor; O95977; S1P4-expressing cell line, agonist reporter assay; activation, % at 4.98 µM; hit rate 0.35% among 220,000; AID 1509; in the data active = activation above about 11%;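 also: 0% = DMSO vehicle and 100% = reference agonist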
S1P3 antagonist = S1P3 (human) receptor antagonism; CHO S1P3 NFAT-BLA reporter, FRET fluorescence, antagonist mode; inhibition, % at 4.98 µM; hit rate 0.27% among 170,000;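 active = inhibition above the plate cutoff, the mean inhibition of test wells on that plate plus 3 SD, cut at about 28% in these data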;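 also: cells challenged with S1P at its EC80 of 0.8 µM; blue over green emission ratio from cleaved BLA substrate after 4 h stimulation; 0% = S1P-stimulated wells and 100% = unstimulated DMSO-only wells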
KCC2 mod = modulators of human KCC2 chloride dependent transport | KCC2 cells, thallium flux FluoZin-2 fluorescence | B-score of Tl+ flux slope (higher = more flux/activation; lower = inhibition) at 10 µM | hit rate 2.2% among 190,000 | AID 1456;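 active = thallium flux slope and its plate-corrected score both differing from the plate sample mean at a set confidence after two filtering rounds, in either direction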;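 also: slope of fluorescence scaled to starting intensity during 10 to 20 s after thallium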
Target sequence (Q9H2X9 whole entry, looked up): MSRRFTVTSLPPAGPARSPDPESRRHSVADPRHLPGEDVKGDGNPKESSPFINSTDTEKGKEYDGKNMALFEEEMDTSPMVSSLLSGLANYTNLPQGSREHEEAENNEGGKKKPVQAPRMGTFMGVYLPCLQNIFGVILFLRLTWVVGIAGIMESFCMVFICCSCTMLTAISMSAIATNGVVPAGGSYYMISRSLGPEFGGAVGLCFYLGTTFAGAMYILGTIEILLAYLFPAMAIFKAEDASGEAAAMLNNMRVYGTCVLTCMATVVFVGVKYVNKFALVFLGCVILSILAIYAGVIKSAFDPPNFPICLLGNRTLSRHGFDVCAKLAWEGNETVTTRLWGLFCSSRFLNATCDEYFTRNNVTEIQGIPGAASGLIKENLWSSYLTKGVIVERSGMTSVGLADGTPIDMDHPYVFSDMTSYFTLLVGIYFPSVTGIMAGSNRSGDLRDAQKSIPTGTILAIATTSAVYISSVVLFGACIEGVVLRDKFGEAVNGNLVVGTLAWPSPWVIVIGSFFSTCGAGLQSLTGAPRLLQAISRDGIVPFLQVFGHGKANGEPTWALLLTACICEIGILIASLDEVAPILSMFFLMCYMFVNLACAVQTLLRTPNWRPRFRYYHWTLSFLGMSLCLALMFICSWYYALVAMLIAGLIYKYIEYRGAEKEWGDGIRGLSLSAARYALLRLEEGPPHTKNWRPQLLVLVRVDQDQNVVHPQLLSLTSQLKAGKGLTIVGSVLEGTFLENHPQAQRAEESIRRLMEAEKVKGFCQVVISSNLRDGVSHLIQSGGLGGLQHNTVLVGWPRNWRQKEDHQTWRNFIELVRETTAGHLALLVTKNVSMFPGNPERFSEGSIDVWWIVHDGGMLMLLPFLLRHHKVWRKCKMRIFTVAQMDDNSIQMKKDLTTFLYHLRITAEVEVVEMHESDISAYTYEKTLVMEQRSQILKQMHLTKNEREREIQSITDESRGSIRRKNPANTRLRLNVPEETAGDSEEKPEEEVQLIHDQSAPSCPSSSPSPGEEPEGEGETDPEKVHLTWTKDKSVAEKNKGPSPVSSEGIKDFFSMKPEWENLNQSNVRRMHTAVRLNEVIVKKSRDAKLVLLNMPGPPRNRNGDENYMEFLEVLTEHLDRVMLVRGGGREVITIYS
RAM inhibit = inhibitors of the yeast RAM network; AID 868; hit rate 1.8% among 190,000; S. cerevisiae dse1pr::URA3 reporter, 5-FOA growth OD615, 2 d; analog-sensitive cbk1-as2 kinase mutant strain; inhibition, % at 50 µM;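 active = inhibition above a set limit, 3 SD over mean compound inhibition, cut at about 8.4% in these data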;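 also: 0% = DMSO-only wells with no growth and 100% = 10 µM 1-NA-PP1 full growth; inhibition rescues growth on 5-FOA so higher OD means more RAM inhibition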
S1P4 antag = blocks the human S1P4 receptor | O95977 | S1P4-expressing cells, antagonist mode, reporter read-out | inhibition, % at 4.98 µM | hit rate 0.26% among 220,000 | AID 1510; in the data active = inhibition above about 29%;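 also: 0% = wells stimulated with agonist and 100% = vehicle wells without agonist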
ROMK primary = modulators of human ROMK potassium channel. P48048. Tet-inducible ROMK, thallium flux fluorescence; actives lie on both sides. hit rate 2% among 130,000. B-score at 10 µM;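 active = signal ratio slope over the read window, or its plate-corrected B-score, at least 3 SD from the plate mean, either direction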;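 also: B-score of the F/F0 ratio slope over 7 to 12 s after thallium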
KCC2 secondary = confirmation of human KCC2 transport modulators | hit rate 15% among 3,700 | normalised thallium flux (F/F0 slope) at 10 µM | shares compounds with KCC2 mod | HEK293-KCC2, thallium flux, FluoZin2 fluorescence; stronger effect = higher value;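 active = thallium flux slope above the same plate's solvent-only control mean plus 3 SD; inconclusive = the two replicate wells disagree; inactive = no significant difference from solvent-only control wells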
KCC2 bumet counter = thallium flux persisting under bumetanide in KCC2 cells, counter-screen secondary assay | shares compounds with KCC2 mod | HEK293-KCC2 + bumetanide/ouabain, thallium flux FluoZin2; stronger effect = higher value | normalized thallium flux at 10 µM | hit rate 49% among 3,700 | AID 1714;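 active = thallium entry rate above the same plate's blocked-transporter control wells by more than 3 SD; inconclusive = the two repeat wells disagree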;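 also: raw slope of fluorescence over initial fluorescence between 10 and 20 s after thallium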
KCC2 sec2 = KCC2 (human) modulation, second secondary assay; hit rate 23% among 3,700; shares compounds with KCC2 mod; HEK293-KCC2, thallium flux FluoZin2 fluorescence; actives lie on both sides; F/F0 rise rate, 10–20 s post-thallium; normalized thallium flux at 10 µM;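 active = thallium flux slope more than 3 SD above or below the plate's solvent-only control mean, mostly below; inconclusive = the two repeat wells disagreed; inactive = no significant shift from solvent-only controls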;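 also: raw slope with 0.1% DMSO as baseline and bumetanide as block control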
HEK counter1 = acts in parental HEK cells, KCC2 counter-screen; shares compounds with KCC2 mod; HEK293 parental cells, thallium flux FluoZin2, ouabain; baseline-ratio fluorescence slope, 10–20 s after thallium; thallium flux rate (normalised fluorescence) at 10 µM; hit rate 46% among 3,700;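 active = thallium flux rate significantly above the same plate's solvent-only control wells, beyond their mean plus 3 SD; inconclusive = the two replicate wells gave conflicting results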
KCC2 retest ouab = modulates human KCC2 on retest with ouabain; shares compounds with KCC2 mod; HEK293-KCC2, thallium flux FluoZin2 fluorescence; bidirectional: low = inhibitor, high = activator; raw Tl+ flux slope (below DMSO = inhibition, above = activation) at 10 µM; hit rate 48% among 3,700;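 active = thallium flux slope beyond 3 SD from same-plate DMSO control mean in most replicates, usually higher, sometimes lower; inconclusive = repeat tests gave conflicting results; inactive = no significant difference from controls in most replicates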;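 also: slope of initial-normalized fluorescence between seconds 10 and 20 after thallium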
HEK counter2 = counter-screen for KCC2 modulators: effect in parental HEK293 cells. hit rate 33% among 3,700. thallium flux FluoZin-2 fluorescence slope. shares compounds with KCC2 mod. thallium flux slope at 10 µM;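 active = thallium flux slope above the same plate's solvent-control mean plus 3 SD in both duplicate wells; inconclusive = duplicate wells that disagreed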;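 also: run without ouabain in cells lacking the KCC2 cotransporter; slope of fluorescence scaled to its starting value between 10 and 20 s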
Active calls of the source: *; i = inactive; ? = inconclusive; . = no result given. Hits are enriched below; roughly 5.1% of the tested compounds scored in any of these assays.

SMILES	S1P4 ag	S1P3 antagonist	KCC2 mod	RAM inhibit	S1P4 antag	ROMK primary	KCC2 secondary	KCC2 bumet counter	KCC2 sec2	HEK counter1	KCC2 retest ouab	HEK counter2
CC1(C)CC(=O)c2c(-c3cccnc3)n[nH]c2C1	1	.	.	1	14	0.37	0.01	0.0056	0.034	0.0078	0.02	0.012
O=C(O)/C(=C\c1ccc(Cl)c([N+](=O)[O-])c1)c1ccc(S(=O)(=O)N2CCCCC2)s1	-1	-7	-7.8*	8	20	-0.13	0.0087	0.0063	0.03	0.0072	0.011*	0.011
O=c1c2nnn(-c3ccccc3)c2ncn1C/C=C/c1ccccc1	3	-18	-0.15	2	6	.	.	.	.	.	.	.
O=C(Cn1cnc2c(nnn2Cc2ccccc2F)c1=O)NCc1ccco1	-1	-4	.	4	-17	0.88	0.0093	0.0066	?	0.0081	0.018*	0.011
CCOc1ccc2c(c1)c(N=NC(N)=S)c(O)n2C	-1	-13	8.2*	.	13	-0.072	?	0.035*	0.039	0.015*	0.027	0.012*
CC1CCCCC1NC(=S)Nc1ccc(Cl)cc1Cl (stereo unspecified)	-2	14	1.6	3	0	-0.32	.	.	.	.	.	.
Cc1cccc2sc(NC(=O)CCn3cccc3)nc12	0	4	-0.58	3	-8	-1.1	.	.	.	.	.	.
Cc1cc(NC(=O)C2CCCN2C(=O)Nc2c(C)cccc2C)ccc1-n1cnnn1 (stereo unspecified)	2	.	-0.73	2	-6	-1.1	.	.	.	.	.	.
CN(C)C(=O)NC(O)C(Cl)Cl (stereo unspecified)	1	.	.	2	0	0.23	.	.	.	.	.	.
O=C(Cn1cnc2c(nnn2Cc2ccccc2)c1=O)N1CCCc2ccccc21	0	-16	-4.5*	5	1	.	0.0067	0.0051	0.022*	0.008	?	0.011
N#C/C(=C(/O)c1ccc(F)cc1)c1nc2ccccc2s1	0	-10	-4.8*	3	5	1.3	0.0073	0.0058	0.032	0.0059*	0.016*	0.0096
CN1C(C(=O)NCc2ccccc2)CC2Cn3c(nc4cc5ccccc5cc43)C21 (stereo unspecified)	.	.	-2.4	.	.	.	.	.	.	.	.	.
O=C(CN1CCN(c2ccccc2F)CC1)c1c[nH]c2ccc(F)cc12	0	.	-4*	1	-10	-0.24	0.0073	0.011*	0.031	?	0.018*	0.01
O=C(O)C(=O)/C(=C\c1cccc(Cl)c1)c1ccc2ccccc2n1	0	-20	11*	2	-9	-1.2	0.0062	0.022*	0.033	0.023*	?	0.016*
Cc1ccc(CNC(=O)c2cc3c(=O)n(C)c4ccccc4c3n2C)o1	-2	-15	-4.3*	6	-25	.	0.01	0.0068	0.028	0.0076	0.022*	?
N#C/C(=C\c1ccc(-c2ccccc2Cl)o1)C(=O)Nc1nc2ccccc2s1	2	-7	6.8*	7	-12	-1.5	0.0069	0.024*	0.037	0.032*	0.029*	0.034*
CCC(C)(C)n1nnnc1CN1CCc2ccccc21	1	.	0.89	2	2	-1.6	.	.	.	.	.	.
CCOC(=O)N1CCN(C(=S)NC(=O)c2ccc(Br)cc2)CC1	-1	-6	17*	-1	-7	0.66	0.023*	0.059*	0.035	?	0.025	0.013*
O=C(N/N=C/c1ccc(-c2cccc([N+](=O)[O-])c2)o1)[C@H]1C[C@@H]1c1ccccc1	-2	13	-0.85	2	0	.	.	.	.	.	.	.
CCCN1C=CC(=C/C=C(\C#N)C(=O)OCC)C=C1	0	.	i	0	-18	.	.	.	.	.	.	.
FC(F)(F)c1ccc(Oc2ccc(Cl)cc2Br)nc1	1	-20	0.14	1	3	0.2	.	.	.	.	.	.
Cc1cc(/C=C2\SC(=S)NC2=O)c(C)n1C1CC1	-1	.	5.6*	4	-13	-0.77	0.0086	0.029*	0.025*	0.015*	0.025*	0.011*
O=C(NC(=S)Nc1ccccc1O)c1ccc(Cl)cc1Cl	3	-10	5.2*	-1	8	0.58	0.0074	0.013*	0.033	0.013*	?	0.013*
O=C(Nc1ccc(S(=O)(=O)NCc2ccco2)cc1)c1ccc2ccccc2n1	1	-1	.	5	-6	-0.0069	0.0087	0.0061	0.035	0.0046	0.02	0.011
COc1ccc(C(=O)NC(=S)NCc2ccco2)cc1	-1	-13	6.8*	.	-8	0.3	0.011	0.015*	0.032	?	?	0.012
SMILES	S1P4 ag	S1P3 antagonist	KCC2 mod	RAM inhibit	S1P4 antag	ROMK primary	KCC2 secondary	KCC2 bumet counter	KCC2 sec2	HEK counter1	KCC2 retest ouab	HEK counter2
NNC(=O)c1ccc(CSc2cccc3cccnc23)cc1	3	-7	0.0056	0	-8	0.2	.	.	.	.	.	.
CCc1cc2c(SCC(=O)Nc3cc(C)on3)ncnc2s1	0	13	0.79	5	9	-0.14	.	.	.	.	.	.
Cc1ccccc1NC(=O)Cn1nnc2ccccc21	1	-18	0.9	-1	-8	0.3	.	.	.	.	.	.
CCOC(=O)c1ccc2c(c1)n(CC)c(/C=C/Nc1ccccc1)[n+]2CC	-4	.	.	0	8	.	.	.	.	.	.	.
COC(=O)C1=C(C)N(C)C(=O)NC1c1cc2c(cc1[N+](=O)[O-])OCO2 (stereo unspecified)	2	5	0.22	1	2	1	.	.	.	.	.	.
Cc1ccc(C(=O)Nc2nnc(-c3ccncc3)o2)cc1	1	-16	1.4	2	-5	0.23	.	.	.	.	.	.
COc1ccc(NC(=S)N(CCCN2CCN(C)CC2)Cc2cccs2)cc1	0	-14	0.99	1	-6	0.53	.	.	.	.	.	.
Cc1noc(C)c1COC(=O)Cc1ccc(Br)cc1	0	-18	-1.1	1	-5	-0.4	.	.	.	.	.	.
